A number with no mark means an inactive call. Inconclusive results are not listed. Entries that show only a call come without a potency. Activity calls are given as the source filed them. Unless noted, calls come from the whole dose curve; as a rule, active = well fitted curve in the direction sought with a large enough effect in the repeat runs; inconclusive = weak or mixed curves; inactive = no such curve, though single readings can be large; an effect the other way counts as inactive or inconclusive.
Tests used:
[1] = qHTS assay to test for compound auto fluorescence at 535 nm (green) in HEK293 cells (AID 720680)
[2] = qHTS assay to test for compound auto fluorescence at 460 nm (blue) in HEK293 cell free culture (AID 720681)
Outline: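 Blue fluorescence (Ex 405/Em 460 nm, triamterene-equivalent) was read immediately after pin transfer of compound or DMSO into medium (DMEM, 10% FBS) without cells.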

[3] = qHTS assay to test for compound auto fluorescence at 535 nm (green) in HEK293 cell free culture (AID 720682)
Outline: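 Green-channel intensity (Ex/Em 485/535 nm) was recorded from compound-treated wells containing only DMEM with 10% FBS. Fluorescein provided the equivalency standard.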

[4] = qHTS assay to test for compound auto fluorescence at 590 nm (red) in HEK293 cell free culture (AID 720683)
Outline: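 Red-channel autofluorescence of compounds in culture medium (DMEM, 10% FBS), no cells, measured at 540/590 nm. Rose Bengal sodium is the reference fluorophore for equivalence.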

[5] = qHTS assay to test for compound auto fluorescence at 590 nm (red) in HepG2 cell free culture (AID 720684)
Outline: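 Plate contents were MEM with 10% FBS plus test compound or DMSO, no cells. Fluorescence was recorded with 540 nm excitation and 590 nm emission.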

[6] = qHTS assay to test for compound auto fluorescence at 460 nm (blue) in HepG2 cell free culture (AID 720685)
Outline: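 Compound (23 nL) or DMSO pinned into cell-free MEM with 10% FBS; blue fluorescence read at 405/460 nm excitation/emission, expressed as auto-fluorescence equivalency to triamterene.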

[7] = qHTS assay to test for compound auto fluorescence at 535 nm (green) in HepG2 cell free culture (AID 720686)
[8] = qHTS assay to test for compound auto fluorescence at 460 nm (blue) in HepG2 cells (AID 720687)
Outline: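 Blue-channel autofluorescence (Ex/Em 405/460 nm, triamterene-equivalent) was measured after 1 hr compound exposure at 37 C, 5% CO2. Cells were HepG2, plated overnight at 37 C in MEM plus 10% FBS.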

[9] = target: Glucocorticoid receptor (Homo sapiens) (UniProt P04150); assay: qHTS assay to identify small molecule agonists of the glucocorticoid receptor (GR) signaling pathway (AID 720691; active = well fitted activation curve with a large enough effect in the signal ratio in the repeat runs, not every such curve was filed as active; the % refers to the signal ratio; note: potency is the fitted concentration of half-maximal effect)
Sequence of Glucocorticoid receptor (Homo sapiens) (P04150 whole entry, looked up): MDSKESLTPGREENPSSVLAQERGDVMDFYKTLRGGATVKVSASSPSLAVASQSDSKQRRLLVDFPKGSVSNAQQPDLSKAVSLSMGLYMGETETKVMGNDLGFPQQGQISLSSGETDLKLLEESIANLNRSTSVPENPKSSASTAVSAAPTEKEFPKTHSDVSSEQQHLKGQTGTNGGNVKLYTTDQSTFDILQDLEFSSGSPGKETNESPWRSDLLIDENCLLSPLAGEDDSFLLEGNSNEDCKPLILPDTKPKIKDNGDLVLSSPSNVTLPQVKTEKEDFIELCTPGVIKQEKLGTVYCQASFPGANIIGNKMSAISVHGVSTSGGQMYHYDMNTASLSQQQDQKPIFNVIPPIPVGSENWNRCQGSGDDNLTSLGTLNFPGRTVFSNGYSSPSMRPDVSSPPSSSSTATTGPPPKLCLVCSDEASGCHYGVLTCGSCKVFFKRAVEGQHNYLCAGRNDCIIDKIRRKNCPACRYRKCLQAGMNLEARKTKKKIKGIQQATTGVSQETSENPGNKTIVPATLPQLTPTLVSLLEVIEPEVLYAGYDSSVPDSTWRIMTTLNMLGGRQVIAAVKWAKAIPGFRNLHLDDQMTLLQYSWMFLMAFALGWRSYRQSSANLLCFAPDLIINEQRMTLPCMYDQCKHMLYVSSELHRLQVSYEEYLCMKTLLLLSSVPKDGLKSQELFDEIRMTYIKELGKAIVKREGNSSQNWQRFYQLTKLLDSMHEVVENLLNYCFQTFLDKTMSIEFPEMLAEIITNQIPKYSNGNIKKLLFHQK
Outline: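 GR-bla HeLa cells carrying a GRE-driven beta-lactamase reporter, exposed to compounds for 18 h at 37 C. Reporter activation read as fluorescence after 2 h with LiveBLAzer B/G FRET substrate at room temperature.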

[10] = qHTS assay to identify small molecule antagonists of the glucocorticoid receptor (GR) signaling pathway - cell viability counter screen (AID 720693); note: nearly all actives have a fitted effect of over 55% in size
[11] = qHTS assay for identifying genotoxic compounds that show differential cytotoxicity against isogenic chicken DT40 cell lines with known DNA damage response pathways - Rev3 mutant cell line (AID 743014); note: nearly all actives have a fitted effect of over 55% in size; note: potency is the fitted concentration of half-maximal effect
[12] = qHTS assay to identify small molecule antagonists of the androgen receptor (AR) signaling pathway using the MDA cell line - cell viability counter screen (AID 743041; note: nearly all actives have a fitted effect of over 45% in size; note: potency is the fitted concentration of half-maximal effect)
Outline: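 R1881-driven MDA-kb2 AR-luc cells, 3,000/well, were dosed with library compounds for 16 h; cell health came from CellTiter-Fluor fluorescence in the reporter wells.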

[13] = qHTS assay to identify small molecule antagonists of the thyroid receptor (TR) signaling pathway - cell viability counter screen (AID 743064); note: nearly all actives have a fitted effect of over 50% in size; note: potency is the fitted concentration of half-maximal effect
Outline: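 In rat pituitary GH3.TRE-Luc reporter cells co-exposed to compound and 1 nM T3 for 23.5 h, cytotoxicity was assessed with CellTiter-Fluor in the same wells, read by fluorescence.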

[14] = qHTS assay for identifying genotoxic compounds that show differential cytotoxicity against isogenic chicken DT40 cell lines with known DNA damage response pathways - wild type cell line (AID 743012); note: nearly all actives have a fitted effect of over 60% in size; note: potency is the fitted concentration of half-maximal effect
Outline: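 Wild-type DT40 cells (300/well) exposed to compounds for 40 hours at 37 C/5% CO2. Viability read by CellTiter-Glo luminescence after 30 min at room temperature.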

[15] = target: Androgen receptor (Homo sapiens) (UniProt P10275); assay: qHTS assay to identify small molecule antagonists of the androgen receptor (AR) signaling pathway using the MDA cell line (AID 743042; note: potency is the fitted concentration of half-maximal effect; nearly all actives have a fitted effect of over 55% in size)
Sequence of Androgen receptor (Homo sapiens) (P10275 whole entry, looked up): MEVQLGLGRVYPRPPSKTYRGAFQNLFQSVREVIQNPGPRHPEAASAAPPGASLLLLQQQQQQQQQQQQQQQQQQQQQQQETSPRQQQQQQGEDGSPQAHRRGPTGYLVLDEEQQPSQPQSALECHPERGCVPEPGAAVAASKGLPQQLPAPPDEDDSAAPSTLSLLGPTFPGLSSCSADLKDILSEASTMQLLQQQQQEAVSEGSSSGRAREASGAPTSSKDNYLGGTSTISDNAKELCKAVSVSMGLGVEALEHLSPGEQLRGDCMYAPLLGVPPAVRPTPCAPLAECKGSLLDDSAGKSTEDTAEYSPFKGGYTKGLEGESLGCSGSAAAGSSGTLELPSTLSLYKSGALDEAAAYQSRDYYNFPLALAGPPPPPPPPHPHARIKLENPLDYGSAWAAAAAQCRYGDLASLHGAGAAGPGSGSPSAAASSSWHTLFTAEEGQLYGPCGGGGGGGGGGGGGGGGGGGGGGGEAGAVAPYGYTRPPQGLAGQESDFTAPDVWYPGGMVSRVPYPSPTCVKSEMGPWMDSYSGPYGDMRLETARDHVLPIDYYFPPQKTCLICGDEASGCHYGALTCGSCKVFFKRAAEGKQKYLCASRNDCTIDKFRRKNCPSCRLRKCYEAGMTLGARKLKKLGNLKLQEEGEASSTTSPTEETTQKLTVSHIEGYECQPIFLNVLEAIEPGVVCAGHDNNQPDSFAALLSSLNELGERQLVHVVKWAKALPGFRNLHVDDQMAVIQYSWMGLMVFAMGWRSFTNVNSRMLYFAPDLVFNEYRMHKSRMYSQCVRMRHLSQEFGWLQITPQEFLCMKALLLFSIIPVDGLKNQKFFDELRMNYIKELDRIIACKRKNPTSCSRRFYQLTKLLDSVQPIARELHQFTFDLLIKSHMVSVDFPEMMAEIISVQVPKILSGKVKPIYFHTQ
Outline: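 Antagonist mode: compounds plus R1881 agonist added to MDA-kb2 AR-luc cells, incubated 16 h at 37C. Luciferase reporter luminescence quantified, with multiplexed CellTiter-Fluor readout for cell viability.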

[16] = qHTS assay to identify small molecule antagonists of the androgen receptor (AR) signaling pathway - cell viability counter screen (AID 743033; note: nearly all actives have a fitted effect of over 45% in size; note: potency is the fitted concentration of half-maximal effect)
[17] = qHTS assay for identifying genotoxic compounds that show differential cytotoxicity against isogenic chicken DT40 cell lines with known DNA damage response pathways - Rad54/Ku70 mutant cell line (AID 743015); note: nearly all actives have a fitted effect of over 60% in size; note: potency is the fitted concentration of half-maximal effect
[18] = target: Androgen receptor (Homo sapiens) (UniProt P10275); assay: qHTS assay to identify small molecule antagonists of the androgen receptor (AR) signaling pathway (AID 743035; active = well fitted inhibition curve with a large enough effect in the signal ratio in the repeat runs, not every such curve was filed as active; the % refers to the signal ratio)
Outline: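 HEK293 cells stably carrying UAS-beta-lactamase reporter, 2,000/well, given compounds plus R1881 agonist and incubated 16 h at 37C. LiveBLAzer B/G FRET substrate then added for 2 h at room temperature before fluorescence reading.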

[19] = target: Androgen receptor (Homo sapiens) (UniProt P10275); assay: qHTS assay to identify small molecule agonists of the androgen receptor (AR) signaling pathway using the MDA cell line (AID 743040; note: nearly all actives have a fitted effect of over 20% in size)
Outline: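 After a 5 h incubation at 37C and 0% CO2, MDA-kb2 reporter cells were dosed with compounds in DMSO and kept 16 h under the same conditions. Luciferase activity was then read as luminescence with ONE-Glo.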

## CN1CCN(CCCN2c3ccccc3Sc3ccc(S(=O)(=O)N(C)C)cc32)CC1
[1]
  fluorescence, % of fluorescein: 0.046% [at 18.6 µM]
[2]
  fluorescence, % of fluorescent control: 0.0966% [at 18.6 µM]
[3]
  activity change: 0.0013% [at 18.6 µM]
[4]
  fluorescence, % of fluorescent control: 0.122% [at 18.6 µM]
[5]
  fluorescence, % of Rose Bengal: 0.748% [at 18.6 µM]
[6]
  fluorescence, % of fluorescent control: 0.208% [at 18.6 µM]
[7]
  fluorescence, % of fluorescein control: 0.0675% [at 18.6 µM]
[8]
  fluorescence, % of fluorescent control: 0.123% [at 18.6 µM]
[9]
  Potency: inactive
[10]
  Potency: inactive
[11]
  Potency: inactive
[12]
  Potency: inactive
[13]
  Potency: 14.3 µM (active)

## CCCCC1C(=O)N(c2ccccc2)N(c2ccc(O)cc2)C1=O (stereo unspecified)
[1]
  fluorescence, % of fluorescein: -0.124% [at 18.6 µM]
[2]
  fluorescence, % of fluorescent control: -0.0788% [at 18.6 µM]
[3]
  activity change: -0.39% [at 18.6 µM]
[4]
  fluorescence, % of fluorescent control: 0.0102% [at 18.6 µM]
[5]
  fluorescence, % of Rose Bengal: -0.239% [at 18.6 µM]
[6]
  fluorescence, % of fluorescent control: -0.111% [at 18.6 µM]
[7]
  fluorescence, % of fluorescein control: -0.17% [at 18.6 µM]
[8]
  fluorescence, % of fluorescent control: -0.0848% [at 18.6 µM]
[9]
  Potency: inactive
[10]
  Potency: inactive
[14]
  Potency: 3.2 µM (active)
[11]
  Potency: 5.69 µM (active)
[15]
  Potency: 12.7 µM (active)
[13]
  Potency: 3.59 µM (active)

## CCCCCCCC/C=C\CCCCCCCC(=O)OC(CO)CO
[1]
  outcome: inactive
[2]
  Potency: inactive
[3]
  outcome: inactive
[4]
  outcome: inactive
[5]
  outcome: inactive
[6]
  Potency: inactive
[7]
  outcome: inactive
[8]
  Potency: inactive
[9]
  Potency: inactive
[10]
  Potency: inactive
[14]
  Potency: inactive
[16]
  Potency: inactive
[12]
  Potency: inactive

## CCn1nc(C)c2c1C(=O)NCC(c1ccc(O)cc1)=N2
[1]
  outcome: inactive
[2]
  Potency: inactive
[3]
  outcome: inactive
[4]
  outcome: inactive
[5]
  outcome: inactive
[6]
  Potency: inactive
[7]
  outcome: inactive
[8]
  Potency: inactive
[9]
  Potency: inactive
[10]
  Potency: inactive
[14]
  Potency: 61.1 µM (active)
[11]
  Potency: 34.4 µM (active)
[16]
  Potency: inactive
[12]
  Potency: inactive
[13]
  Potency: inactive

## N#C[C@@H]1C[C@@H]2C[C@@H]2N1C(=O)[C@@H](N)C12CC3CC(CC(O)(C3)C1)C2
[1]
  outcome: inactive
[2]
  Potency: inactive
[3]
  outcome: inactive
[4]
  outcome: inactive
[5]
  outcome: inactive
[6]
  Potency: inactive
[7]
  outcome: inactive
[8]
  Potency: inactive
[9]
  Potency: inactive
[10]
  Potency: inactive
[14]
  Potency: inactive
[11]
  Potency: inactive
[17]
  Potency: inactive
[16]
  Potency: inactive
[12]
  Potency: inactive

## CCCCCCCCCCCC[N+](C)(C)CCCS(=O)(=O)[O-]
[1]
  outcome: inactive
[2]
  Potency: inactive
[3]
  outcome: inactive
[4]
  outcome: inactive
[5]
  outcome: inactive
[6]
  Potency: inactive
[7]
  outcome: inactive
[8]
  Potency: inactive
[9]
  Potency: inactive
[10]
  Potency: inactive
[17]
  Potency: 27.6 µM (active)
[12]
  Potency: inactive

## CC(C)(C)C(=O)O
[1]
  outcome: inactive
[2]
  Potency: inactive
[3]
  outcome: inactive
[4]
  outcome: inactive
[5]
  outcome: inactive
[6]
  Potency: inactive
[7]
  outcome: inactive
[8]
  Potency: inactive
[9]
  Potency: inactive
[10]
  Potency: inactive
[14]
  Potency: inactive
[11]
  Potency: inactive
[17]
  Potency: inactive
[16]
  Potency: inactive
[12]
  Potency: inactive
[13]
  Potency: inactive

## Cc1cc(O)c2c(O)c3c(O)cccc3cc2c1
[1]
  outcome: inactive
[2]
  Potency: inactive
[3]
  outcome: inactive
[4]
  outcome: inactive
[5]
  outcome: inactive
[6]
  Potency: inactive
[7]
  outcome: inactive
[8]
  Potency: inactive
[9]
  Potency: inactive
[10]
  Potency: inactive
[14]
  Potency: inactive
[11]
  Potency: inactive
[16]
  Potency: inactive
[18]
  Potency: inactive
[12]
  Potency: inactive
[13]
  Potency: inactive

## CCCCC(=O)O[C@]1(C(=O)CO)[C@@H](C)C[C@H]2[C@@H]3CCC4=CC(=O)C=C[C@]4(C)[C@@]3(F)[C@@H](O)C[C@@]21C
[1]
  outcome: inactive
[2]
  Potency: inactive
[3]
  outcome: inactive
[4]
  outcome: inactive
[5]
  outcome: inactive
[6]
  Potency: inactive
[7]
  outcome: inactive
[8]
  Potency: inactive
[9]
  Potency: 0.0019 µM (active)
[10]
  Potency: inactive
[14]
  Potency: 43.3 µM (active)
[11]
  Potency: 24.3 µM (active)
[17]
  Potency: 24.3 µM (active)
[12]
  Potency: inactive

## CCC(C)=O
[1]
  outcome: inactive
[2]
  Potency: inactive
[3]
  outcome: inactive
[4]
  outcome: inactive
[5]
  outcome: inactive
[6]
  Potency: inactive
[7]
  outcome: inactive
[8]
  Potency: inactive
[9]
  Potency: inactive
[10]
  Potency: inactive
[14]
  Potency: inactive
[11]
  Potency: inactive
[17]
  Potency: inactive
[16]
  Potency: inactive
[12]
  Potency: inactive
[13]
  Potency: inactive

## O=C(c1ccc(O)cc1)c1ccc(Cl)cc1
[1]
  outcome: inactive
[2]
  Potency: inactive
[3]
  outcome: inactive
[4]
  outcome: inactive
[5]
  outcome: inactive
[6]
  Potency: inactive
[7]
  outcome: inactive
[8]
  Potency: inactive
[9]
  Potency: inactive
[11]
  Potency: 62.4 µM (active)
[17]
  Potency: 55.6 µM (active)
[16]
  Potency: inactive

## CCOC(=O)C(C)Oc1ccc(Oc2nc3ccc(Cl)cc3o2)cc1 (stereo unspecified)
[1]
  outcome: inactive
[2]
  Potency: inactive
[3]
  outcome: inactive
[4]
  outcome: inactive
[5]
  outcome: inactive
[6]
  Potency: inactive
[7]
  outcome: inactive
[8]
  Potency: inactive
[9]
  Potency: inactive
[10]
  Potency: inactive
[11]
  Potency: 68.6 µM (active)
[17]
  Potency: 61.1 µM (active)
[16]
  Potency: inactive
[12]
  Potency: inactive

## Fc1ccccc1[C@@H](F)COC1CCC(Nc2ncnc3[nH]ncc23)CC1 (stereo partly specified)
[1]
  outcome: inactive
[2]
  Potency: inactive
[3]
  outcome: inactive
[4]
  outcome: inactive
[5]
  outcome: inactive
[6]
  Potency: inactive
[7]
  outcome: inactive
[8]
  Potency: inactive
[9]
  Potency: inactive
[10]
  Potency: inactive
[14]
  Potency: 15.4 µM (active)
[11]
  Potency: 17.2 µM (active)
[17]
  Potency: 12.2 µM (active)
[16]
  Potency: 49 µM (active)
[19]
  Potency: inactive

## O=C(N[C@@H](c1ccccc1)[C@@H]1CCCCN1)c1cccc(C(F)(F)F)c1Cl
[1]
  outcome: inactive
[2]
  Potency: inactive
[3]
  outcome: inactive
[4]
  outcome: inactive
[5]
  outcome: inactive
[6]
  Potency: inactive
[7]
  outcome: inactive
[8]
  Potency: inactive
[9]
  Potency: inactive
[10]
  Potency: inactive
[14]
  Potency: 12.2 µM (active)
[11]
  Potency: 13.7 µM (active)
[17]
  Potency: 15.4 µM (active)
[12]
  Potency: 24.3 µM (active)
[13]
  Potency: 24.3 µM (active)

## CCCCOC(=O)CCS
[1]
  outcome: inactive
[2]
  Potency: inactive
[3]
  outcome: inactive
[4]
  outcome: inactive
[5]
  outcome: inactive
[6]
  Potency: inactive
[7]
  outcome: inactive
[8]
  Potency: inactive
[9]
  Potency: inactive
[10]
  Potency: inactive
[14]
  Potency: inactive
[11]
  Potency: inactive
[17]
  Potency: inactive
[16]
  Potency: inactive
[12]
  Potency: inactive
[13]
  Potency: inactive

— PubChem BioAssay (Tox21)
